Data from PubChem BioAssay AID1117273 (Broad Institute, 2014).
A number with no mark means an inactive call. No rule for the calls is given here.

assay: inhibitors of orthopox early gene expression, dose response, cell-based, single fluorophore reporter, dry powder (AID 1117273); details: orthopoxvirus-infected cells, early gene fluorescent reporter; at 10 µM; hits give high values

Row | SMILES | inhibition [%]
1 | C[C@@H](O)C#Cc1ccc2c(c1)O[C@@H](CN(C)Cc1ccc(-c3ccc(Cl)cc3)cc1)[C@@H](C)CN([C@@H](C)CO)S2(=O)=O | 17.2
2 | Cc1ccccc1-c1ccc(CN(C)C[C@@H]2Oc3cc(C#C[C@@H](C)O)ccc3S(=O)(=O)N([C@@H](C)CO)C[C@@H]2C)cc1 | 63.3
3 | Cc1ccc(-c2ccc(CN(C)C[C@@H]3Oc4cc(C#C[C@@H](C)O)ccc4S(=O)(=O)N([C@@H](C)CO)C[C@@H]3C)cc2)cc1 | 32.5
4 | Cc1cccc(-c2ccc(CN(C)C[C@@H]3Oc4cc(C#C[C@@H](C)O)ccc4S(=O)(=O)N([C@@H](C)CO)C[C@@H]3C)cc2)c1 | 48
5 | COc1ccccc1-c1ccc(CN(C)C[C@@H]2Oc3cc(C#C[C@@H](C)O)ccc3S(=O)(=O)N([C@@H](C)CO)C[C@@H]2C)cc1 | -12.9
6 | C[C@@H](O)C#Cc1ccc2c(c1)O[C@@H](CN(C)Cc1ccc(-c3ccccc3Cl)cc1)[C@@H](C)CN([C@@H](C)CO)S2(=O)=O | 59.3
7 | C[C@@H](O)C#Cc1ccc2c(c1)O[C@@H](CN(C)Cc1ccc(-c3cccc(Cl)c3)cc1)[C@@H](C)CN([C@@H](C)CO)S2(=O)=O | 48.5
